# Laboratory results as given in article PMC4336329 (PLoS ONE, 2015).
# Hit rate of the full screen: of about 310,000 compounds, about 14,000 (4.5%) showed an effect of 50% or more. Effects have a minus sign here. For the sample, strong results were picked, then their nearest neighbours and some compounds at random.
# Molecular target: human ether-à-go-go-related gene (hERG) potassium channel (human, UniProt Q12809)
# Assay: primary screen, population patch clamp on CHO cells stably expressing hERG; higher = less effect of the substance
# 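Further: peak tail current of the secondary pulse compared with the same well before compound.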
# Chain of human ether-à-go-go-related gene (hERG) potassium channel (Q12809 whole entry, looked up): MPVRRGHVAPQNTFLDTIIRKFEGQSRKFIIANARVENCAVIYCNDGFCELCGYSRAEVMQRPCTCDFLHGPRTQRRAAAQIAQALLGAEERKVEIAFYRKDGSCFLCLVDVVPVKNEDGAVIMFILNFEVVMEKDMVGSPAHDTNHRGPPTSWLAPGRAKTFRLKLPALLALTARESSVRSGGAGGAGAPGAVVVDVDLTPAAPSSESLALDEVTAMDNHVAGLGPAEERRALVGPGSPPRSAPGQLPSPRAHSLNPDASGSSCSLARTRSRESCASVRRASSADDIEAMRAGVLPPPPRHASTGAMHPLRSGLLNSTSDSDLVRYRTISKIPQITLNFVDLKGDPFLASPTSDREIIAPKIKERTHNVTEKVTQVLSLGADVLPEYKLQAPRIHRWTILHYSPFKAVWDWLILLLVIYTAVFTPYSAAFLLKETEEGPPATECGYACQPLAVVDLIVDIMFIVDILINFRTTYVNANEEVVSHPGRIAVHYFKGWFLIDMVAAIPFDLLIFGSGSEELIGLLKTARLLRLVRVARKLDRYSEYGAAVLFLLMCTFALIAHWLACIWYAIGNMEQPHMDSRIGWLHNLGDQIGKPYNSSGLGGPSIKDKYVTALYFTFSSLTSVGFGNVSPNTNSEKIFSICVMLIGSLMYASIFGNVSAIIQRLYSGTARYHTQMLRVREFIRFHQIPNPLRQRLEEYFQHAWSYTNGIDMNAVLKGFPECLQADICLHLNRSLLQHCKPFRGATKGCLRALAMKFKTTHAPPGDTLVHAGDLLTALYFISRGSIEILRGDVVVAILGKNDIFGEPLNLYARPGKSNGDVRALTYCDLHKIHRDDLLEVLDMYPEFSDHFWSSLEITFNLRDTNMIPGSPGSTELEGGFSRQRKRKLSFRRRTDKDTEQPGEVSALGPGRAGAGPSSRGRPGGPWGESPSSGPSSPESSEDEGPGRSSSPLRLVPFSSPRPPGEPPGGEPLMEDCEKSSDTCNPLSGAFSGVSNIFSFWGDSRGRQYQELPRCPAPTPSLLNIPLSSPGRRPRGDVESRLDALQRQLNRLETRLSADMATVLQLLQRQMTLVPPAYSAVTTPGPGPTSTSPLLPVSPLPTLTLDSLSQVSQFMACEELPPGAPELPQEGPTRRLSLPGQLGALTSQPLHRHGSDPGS
row,SMILES,"hERG current change (%, negative = inhibition) at 10uM"
1,COc1ccc(N2C(=O)CC(NCc3cccc(F)c3)C2=O)cc1 (stereo not shown),-13.3%
2,Cc1ccc(NC(=O)CSc2nnc(-c3cnccn3)n2C)cc1C,-5.78%
3,COc1ccc(C(=O)NCCCSC)cc1OC1CCN(C(C)C)CC1,-11.8%
4,COc1ccc(C2c3ccc(O)cc3Oc3ncn4nc(-c5ccccn5)nc4c32)cc1OC (stereo not shown),-71.3%
5,Cc1ccc(NC(=O)C2Cc3ccccc3C(=O)O2)cc1 (stereo not shown),13%
6,O=C(COC(=O)c1cc[n+]([O-])cc1)Nc1ccc(Cl)cc1[N+](=O)[O-],15.6%
7,CCOC(=O)C1=NN(C(=O)c2ccccc2)C(O)(c2ccc(C)cc2)C1 (stereo not shown),-17.2%
8,O=C(NNS(=O)(=O)c1ccccc1)c1cc2cc3ccccc3nc2s1,-10.4%
9,COc1cc(OC)c(NS(=O)(=O)c2cn(C)cn2)cc1Cl,5.67%
10,CC1CCN(CCc2nc3cc(NC(=O)C(C)C)ccc3n2C)CC1,-0.549%
11,Clc1cc(Cl)cc(Nc2ncn[nH]2)c1,-8.8%
12,N/C(Cc1ccc([N+](=O)[O-])cc1)=N\OC(=O)c1cccc(Br)c1,-58%
13,Cc1nc2ccc([N+](=O)[O-])cc2c(=O)n1Cc1ccc(Br)cc1,7.76%
14,CCCCNC(=O)c1sc2nc(C)cc(COC)c2c1-n1cccc1,-10.7%
15,Clc1ccc(C(Cn2ccnc2)OCc2c(Cl)cccc2Cl)c(Cl)c1 (stereo not shown),-32%
16,Cc1ccc(C(OCC(O)CN2CCCCC2)c2ccccc2)cc1 (stereo not shown),-86.6%
17,CCOC(=O)C1CCCN(Cc2ccccc2C)C1 (stereo not shown),-15.1%
18,CCCCCCn1c(SCC(=O)c2ccccc2)nc2c1c(=O)[nH]c(=O)n2C,-26%
19,CC(C)Oc1cccc(C(=O)NC(=S)Nc2ccc3c4c(cccc24)CC3)c1,14.9%
20,N#CCOC(=O)C1CSC2(c3ccc(Br)cc3)CCC(=O)N12 (stereo not shown),8.43%
21,CCc1cc(=O)oc2c3c(cc(OCC(=O)NCc4ccncc4)c12)OC(C)(C)CC3,-34.4%
22,COC(=O)CCNC(=O)CCc1ccc(S(=O)(=O)N2CCCCCC2)cc1,-12.1%

row,SMILES,"hERG current change (%, negative = inhibition) at 10uM"
1,Oc1nc(-c2ccc(Br)cc2)n2ccncc12,-8.14%
2,CCOC(=O)C1(CC)NC(c2ccc(OC)c(OC)c2)C2C(=O)N(c3cccc(C(C)=O)c3)C(=O)C21 (stereo not shown),16.5%
3,Cc1ccc(CC(=O)Nc2ccc(S(=O)(=O)Nc3nccc(C)n3)cc2)cc1,1.2%
4,CCCOc1ccc(N2C(=O)CC(NCc3ccncc3)C2=O)cc1 (stereo not shown),-11.6%
5,Cn1c(C(=O)NCCN2CCCCCC2)cc2c(=O)n(C)c3ccccc3c21,-13.4%
6,CCc1cc(=O)oc2c3c(cc(OCC(=O)NCCCn4ccnc4)c12)OC(C)(C)CC3,-51.1%
7,O=C(/C=C/c1cccs1)N1CCN(Cc2ccc3c(c2)OCO3)CC1,-47.9%
8,COC(=O)COc1ccc(C(c2c(C)[nH][nH]c2=O)c2c(C)[nH][nH]c2=O)cc1,15.1%
9,O=S(=O)(NC(=S)NC1CCCCC1)c1ccc(Br)cc1,9.58%
10,CCC(c1nnnn1C(C)(C)C)N1CCN(Cc2ccccc2OC)CC1.Cl (stereo not shown),-19.2%
11,O=C(NCc1ccccc1)C1=C[C@@H](c2ccc(Br)cc2)C[C@@H](OCCCCO)O1,-36.8%
12,O=C(Cn1cc[n+](CC(=O)c2ccccc2)c1)c1ccccc1.[Br-],0.024%
13,Cc1ccc(C2=CC(=O)C[C@H](c3ccc(Cl)cc3)C2)cc1,8.09%
14,O=C(CCC(=O)N1CCN(S(=O)(=O)c2ccc(Cl)cc2)CC1)NCc1ccccc1,-14.8%
15,O=C(O)C1Cc2ccccc2N2CCCC12 (stereo not shown),20%
16,C[C@H](NCCc1ccc(O)cc1)[C@H](O)c1ccc(O)cc1.Cl,6.27%
17,O=C(CSc1ncccc1-c1nc2ccccc2[nH]1)N1CCCCC1,-16.3%
18,CC[n+]1c(SC)ccc2cc(OC)ccc21.[O-][Cl+3]([O-])([O-])[O-],-10.6%
19,Cc1ccc(CSCCNC(=O)c2ccc(C)cc2)cc1,19.1%
20,O=C(NN=C1CCCC1)c1cccc(O)c1,8.96%
21,Cc1ccc(NC(=O)c2nnn(-c3ccc4c(c3)OCCO4)c2N)cc1,9.9%
22,COc1ccc(S(=O)(=O)NCC2CCCO2)cc1NC(=O)c1ccc(Cl)cc1 (stereo not shown),-54%

row,SMILES,"hERG current change (%, negative = inhibition) at 10uM"
1,CCN(CCCNC(=O)c1nn(C)c2c1CS(=O)(=O)c1ccccc1-2)Cc1ccccc1,-60.3%
2,CN1CCN(CCCNC(=O)c2ccc3c(c2)N(Cc2ccccc2)CCS3)CC1,-23.6%
3,COc1cccc(C(=O)NCc2ccc3c(c2)OCO3)c1OC,16.3%
4,Cn1c(-c2ccccc2)cnc1NCc1ccc(-c2ccccc2)cc1.O=C(O)C(=O)O,-10.4%
5,C#CCOCCOCCOCCNc1nc(N2CCN(C(=O)Cn3cc(CCC[NH+]=C(N)N)nn3)CC2)nc(N2CCN(C(=O)[C@H](CCCC[NH3+])n3cc(CCCC)nn3)CC2)n1.[Cl-],7.39%
6,COc1ccccc1CCN1CCCC(CN(C)C(=O)CCC(N)=O)C1 (stereo not shown),22.5%
7,CN(CC(=O)Nc1ccccc1Cl)C(=O)COC(=O)c1ccc(S(=O)(=O)C(F)F)cc1,-69.9%
8,Cc1ccc(NC(=S)NCCN2CCOCC2)cc1C,-5.31%
9,CCCCCCCN1CCC(=O)N([C@H](CO)CC(C)C)CC1,-63%
10,Cc1ccc(-c2cc(C(F)(F)F)n3nc(C(=O)N4CCN5CCCC5C4)cc3n2)cc1 (stereo not shown),-48.3%
11,CC(=O)OCC(=O)[C@@]1(OC(C)=O)[C@@H](C)C[C@H]2[C@@H]3C[C@H](F)C4=CC(=O)C=C[C@]4(C)[C@@]3(F)[C@@H](O)C[C@@]21C,-15.1%
12,O=P(O)(Oc1ccccc1)OC(c1ccccc1)C(F)(F)C(F)(F)F (stereo not shown),27.3%
13,COc1ccc(OC)c(-c2nc(C(=O)NCC3CCCO3)cc3c2[nH]c2ccccc23)c1 (stereo not shown),-59.1%
14,C=CCc1cccc(C2Nc3ccccc3C(=O)N2O)c1O (stereo not shown),7.52%
15,Cc1ccc(-c2csc3nc4c5ccccc5c(NCCCN(C)C)nn4c(=O)c23)cc1,-78%
16,CC(O)[C@H]1CNC(=O)C(=O)N1CCc1cccc(F)c1 (stereo partly shown),21%
17,CC(C)c1ccc(OCCCCN2CCCCC2)cc1.O=C(O)C(=O)O,-58.8%
18,CS(=O)(=O)Cc1ccc(C(=O)NC2CCN(Cc3ccccc3)C2)cc1 (stereo not shown),-5.28%
19,NC(=O)CSc1nc2c(sc3ccccc32)c(=O)n1CCCN1CCOCC1,-52.8%
20,CC1CCCN(CCC(=O)Nc2ccc3c(c2)CCC3)C1.Cl (stereo not shown),-33.5%
21,COc1ccc(NC(=O)C2CC2)cc1-n1cnnn1,5.86%
22,COc1ccc(-c2[nH]ncc2CNC(C)CCn2cccn2)cc1F (stereo not shown),-2.23%

row,SMILES,"hERG current change (%, negative = inhibition) at 10uM"
1,CCCCOc1ccc(C(=O)NCC(=O)NC2CCN(Cc3ccccc3)CC2)cc1,-25.6%
2,COc1cc2c(cc1OC)C(c1ccc(Br)cc1)NC(=O)C2 (stereo not shown),12.1%
3,CCOc1ccc2[nH]c(=O)c(CN(CCO)C(=O)c3ccccc3F)cc2c1,-0.495%
4,Nc1ccccc1Cl,10.3%
5,COc1ccc(OC)c(N(CC(=O)NCC2CCCO2)S(=O)(=O)c2ccccc2)c1 (stereo not shown),8.03%
6,COc1ccc(NC(=O)c2c(C)nn(-c3ccccc3)c2Cl)cc1,20.4%
7,COCc1[nH]nc2c1C(c1c(F)cccc1Cl)C(C#N)=C(N)O2 (stereo not shown),-3.01%
8,CCn1cc(S(=O)(=O)N2CCN(c3ccc(Cl)cc3)CC2)cn1,7.96%
9,Cc1sc2nc(-c3ccc(Br)cc3)oc(=O)c2c1C,13.3%
10,CCOc1cccc2sc(N(CCN(C)C)C(=O)c3ccc4c(c3)OCCO4)nc12.Cl,-53.5%
11,Cc1occc1-c1nnc(SCC(=O)NC2CCCC2)n1-c1ccccc1,-74.8%
12,O=C(NC1CCCCC1)C(c1ccccc1F)N(Cc1ccco1)C(=O)c1ccccn1 (stereo not shown),-4.03%
13,CC(=O)c1ccc(OCCCC(=O)Nc2cc(S(=O)(=O)N(C)C)ccc2C)cc1,0.514%
14,CCCCn1nc(NC(=O)COC)c2cc3cc(OC)ccc3nc21,-53.2%
15,CCOC(=O)C1CCN(CCC(=O)Nc2cc(C)ccc2C)CC1,-10.7%
16,O=C(CN1CCN(S(=O)(=O)c2ccc(Cl)cc2)CC1)Nc1ccc(F)cc1F,-78.3%
17,O=P(O)(O)CCP(=O)(c1ccccc1)c1ccccc1,9.46%
18,O=C(COc1ccccc1)NCC(c1ccco1)N1CCN(c2ccc(F)cc2)CC1 (stereo not shown),-41%
19,Cc1cc(C(=O)Nc2cccnc2)on1,-3.6%
